Tgondii IFNg: blocks Toxoplasma gondii growth in the presence of IFN-gamma | AID 1259416 | activity change, negative = inhibition, % (test concentration not listed) | Toxoplasma gondii growth in IFN-gamma-treated host cells; active compounds read low | 69,000 tested, 3.8% active; in the data active = activity change below about -70%, passing the limit was not always enough;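 note: host cells are HeLa cells infected with Toxoplasma gondii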
* hit, by the source's call; ! = not active in a repeat. This is one part of a sample in which hits are shown more often than they occur.

How did CN(C)C(=O)CN1C[C@]23CN(Cc4cnn(C)c4)C[C@@H](C[C@@H]2S1(=O)=O)O3 do in these assays?
Tgondii IFNg: -108*

Results for Cc1cc(C)n(CCc2nnc(NC(=O)Cc3c(C)[nH]c4c(C)ccc(C)c34)s2)n1 ?
Tgondii IFNg: -5

How did COc1cccc(OC)c1C(=O)NC(=O)Oc1c(F)cccc1F do in these assays?
Tgondii IFNg: -37

How did Cc1ccc(N2C(=O)c3ccccc3C2=O)cc1C do in these assays?
Tgondii IFNg: 36

Results for NCCc1n[nH]c(=O)n1-c1ccc(Cl)c(C(F)(F)F)c1 ?
Tgondii IFNg: -5

How did O=S(=O)(NCCc1csc(-c2cccc(F)c2)n1)c1ccc(F)cc1 do in these assays?
Tgondii IFNg: -23

How did CCN1c2cc(C)ccc2-n2cccc2C12CCN(S(=O)(=O)c1ccc(C)cc1)CC2 do in these assays?
Tgondii IFNg: -86*

How did O=C(NCc1cccnc1)C1CCN(Cc2cc3ccccc3n2Cc2cccc(Cl)c2)CC1 do in these assays?
Tgondii IFNg: 1

How did CCn1c(-c2cc(NC(=O)c3cncc(Br)c3)n[nH]2)cc2c(OC)cccc21 do in these assays?
Tgondii IFNg: -97*

What do the screens show for `C[C@H](CO)N1C[C@H](C)[C@H](CN(C)C(=O)c2cnccn2)Oc2cc(C#CCC3CCCC3)ccc2S1(=O)=O`?
Tgondii IFNg: -100*

Results for CCOC(=O)c1coc(N2CCCC3(CC2)CN(C)C(=O)O3)n1 (stereo not drawn) ?
Tgondii IFNg: -50

What do the screens show for `O=C(c1ncoc1-c1ccccc1)N1CCOC(c2ccc(Cl)cc2)C1` (stereo not drawn)?
Tgondii IFNg: -40

Results for CC=Cc1ccc2n(c1=O)C[C@@H]1N[C@H]2[C@H](C(=O)NC2CCCC2)[C@H]1CO (mixture of isomers) ?
Tgondii IFNg: -7

Results for Cn1nc(C(=O)Nc2ccc(N3CCCCC3)c(C(F)(F)F)c2)ccc1=O ?
Tgondii IFNg: -54

What do the screens show for `COc1ccc2[nH]cc(C(=O)CCl)c2c1`?
Tgondii IFNg: -26

What do the screens show for `CC(C)CNC(=O)C1CC2CN(Cc3cnn(C)c3)CC1O2` (stereo not drawn)?
Tgondii IFNg: 4

Results for CCc1cnc(N2Cc3nccn3CC(CN3CCCC3=O)C2)nc1 (stereo not drawn) ?
Tgondii IFNg: 4

How did O=C(Cc1ccccn1)c1cc(-c2ccn[nH]2)n2ccccc12 do in these assays?
Tgondii IFNg: 9

What do the screens show for `Cc1oc(-c2ccc(C(=O)NCCC(C)C)cc2)nc1CN1CCc2ccccc21`?
Tgondii IFNg: 64

Results for CCn1c(C2CCCNC2)nn(Cc2c(F)ccc(C)c2Cl)c1=O (stereo not drawn) ?
Tgondii IFNg: -5

How did O=C(Cn1c(=O)cc(C(=O)N2CCc3ccccc3C2)c2ccccc21)Nc1ccc(F)cc1F do in these assays?
Tgondii IFNg: 2

What do the screens show for `Cc1ccc(NC(=O)Cc2nc(C(C)C)n[nH]2)cc1S(=O)(=O)N1CCCC1`?
Tgondii IFNg: 12

What do the screens show for `CCC(=O)O[C@]1(C(=O)CO)CC[C@H]2[C@@H]3CCC4=CC(=O)CC[C@]4(C)[C@H]3CC[C@@]21C`?
Tgondii IFNg: 1

How did Cc1ccc(S(=O)(=O)NCc2nc(-c3cccc(Cl)c3)oc2C)cc1C do in these assays?
Tgondii IFNg: -24

What do the screens show for `COc1ccc(C(=O)N(c2cc(C)cc(C)c2)C2(C(=O)NCc3ccccc3)CCN(C(C)=O)CC2)cc1`?
Tgondii IFNg: -1

How did O=C(c1cc2cccnc2n(Cc2ccc(F)cc2)c1=O)N1CCCCCC1 do in these assays?
Tgondii IFNg: -12

What do the screens show for `Cc1cccc(-c2nc(C)c(CCNS(=O)(=O)c3ccc(-c4ccccc4)cc3)s2)c1`?
Tgondii IFNg: -84*

How did C=CCn1c(SCC(O)Cn2c3ccccc3c3ccccc32)nnc1-c1ccco1 (stereo not drawn) do in these assays?
Tgondii IFNg: -49

What do the screens show for `Cc1ccc(-c2nc(Cn3nnc(C(=O)NCc4ccccc4)c3C)c(C)o2)cc1`?
Tgondii IFNg: -34

What do the screens show for `CNS(=O)(=O)c1ccc(CN2CCN(Cc3cccc(F)c3)CC2)cc1`?
Tgondii IFNg: -3

How did CSC1SCC2C(=O)N(C)C(C(C)C)C(=O)OCC(NC(=O)c3cnc4ccccc4n3)C(=O)NC(C)C(=O)N(C)C1C(=O)N(C)C(C(C)C)C(=O)OCC(NC(=O)c1cnc3ccccc3n1)C(=O)NC(C)C(=O)N2C (stereo not drawn) do in these assays?
Tgondii IFNg: -77*

What do the screens show for `Cc1ccc2[nH]cc(CCNC(=O)CN3C(=O)CSc4cccn4-c4ccccc43)c2c1`?
Tgondii IFNg: 77

What do the screens show for `CS(=O)(=O)N1Cc2cc(Oc3cccnc3)ccc2C1c1cnco1` (stereo not drawn)?
Tgondii IFNg: 26

Results for Cn1nc(C(C)(C)C)cc1C(=O)Nc1c(-c2ccccc2)c(C(F)(F)F)nn1C ?
Tgondii IFNg: -95*

What do the screens show for `CN1CCCN(C(=O)c2ccc3onc(-c4coc(-c5ccccc5)n4)c3c2)CC1`?
Tgondii IFNg: 2

How did CC(C)CCn1nc(C(=O)N2CCOCC2)c2c1CCN(C(=O)Cn1nc3ccccc3n1)C2 do in these assays?
Tgondii IFNg: -47

Results for COCCNC(=O)c1ccc(-c2nc(CN3CCN(c4ccccc4)CC3)c(C)o2)cc1 ?
Tgondii IFNg: -4

How did N#C[C@@H]1[C@@H](c2ccc(-c3cccnc3)cc2)[C@H](CO)N1C(=O)C1CCOCC1 do in these assays?
Tgondii IFNg: 9

Results for O=C(c1ccccn1)N1CCC2(CC1)OC(C(=O)N1CCCC1)Cn1ccnc12 (stereo not drawn) ?
Tgondii IFNg: 16

What do the screens show for `CCOC(=O)c1cncc(C#CCOC(=O)Nc2ccc(OC(F)(F)F)cc2)c1`?
Tgondii IFNg: -33

How did Cc1ccc(F)c(NC(=O)CNC(c2nccn2C)C2CC2)c1 (stereo not drawn) do in these assays?
Tgondii IFNg: -31

How did Fc1ccc(CSc2nnnn2-c2ccc3c(c2)OCO3)c(Cl)c1 do in these assays?
Tgondii IFNg: -72*

What do the screens show for `O=C(CCN1CCCCC1)N[C@H]1CC[C@H](CC(=O)N2CCC(Cc3ccccc3)CC2)O[C@H]1CO`?
Tgondii IFNg: -36

What do the screens show for `Cc1noc(C)c1NC(=O)N1C[C@@H](O)COC[C@@H]2O[C@H](CC(=O)N[C@@H]3CCN(Cc4ccccc4)C3)CC[C@H]21`?
Tgondii IFNg: 9

What do the screens show for `c1ccc(CNc2ncnc3ccccc23)cc1`?
Tgondii IFNg: -15

Results for O=C(NCC[C@H]1CC[C@H](NC(=O)C2CCOCC2)[C@H](CO)O1)c1cc(Cl)cc(Cl)c1 ?
Tgondii IFNg: 40

How did CCCCOc1ccc(NC(=O)CN2CCN(CC)CC2)cc1 do in these assays?
Tgondii IFNg: -38

What do the screens show for `O=C(C[C@@H]1CC[C@@H]2[C@H](COC[C@H](O)CN2C(=O)Nc2cccc(F)c2)O1)NCCCN1CCOCC1`?
Tgondii IFNg: -62

How did NCCCCCCNS(=O)(=O)c1cccc2ccccc12 do in these assays?
Tgondii IFNg: 3

Results for Cc1ccc(S(=O)(=O)Nc2cc(C(C)(C)C)sc2C#N)cc1 ?
Tgondii IFNg: 1

What do the screens show for `CCN(CC)CC1CCCCN1CC(=O)N1c2ccccc2C(=O)Nc2cccnc21` (stereo not drawn)?
Tgondii IFNg: 16

How did CCOc1ccc(C2c3[nH]c4ccccc4c3CCN2Cc2cnc(SC)nc2)cc1 (stereo not drawn) do in these assays?
Tgondii IFNg: 46

Results for Cc1ccccc1S(=O)(=O)N1C[C@@H]2N[C@H](C1)C2c1ccc(-c2cccc(C#N)c2)cc1 (stereo partly drawn) ?
Tgondii IFNg: -71*!

What do the screens show for `c1ccc2c(CC3=NCCN3)cccc2c1`?
Tgondii IFNg: -1

How did Cc1cc(C)cc(NC(=O)CN2C(=O)CCc3cc(S(=O)(=O)N4CCC(C)CC4)ccc32)c1 do in these assays?
Tgondii IFNg: 19

Results for CCCCC(=O)N1CCC2(CC1)Nc1ccc(Cl)cc1-n1cccc12 ?
Tgondii IFNg: -108*
